Experiment [1] has as its system XIP peptide (Xip251-270) binding. Kind of experiment: small-molecule binders of XIP peptide, primary screen, biochemical, small-molecule microarray, fluorescence 635/667 nm, 0.1 µg/mL protein (AID 1182). To be noted: fluorescent protein binding, 635 nm, higher = more signal, called active from +8 up or from −8 down.
The subject of a further experiment is XIP peptide (Xip251-270). As to the kind of experiment: small-molecule binders of XIP peptide, primary screen, biochemical, small-molecule microarray, fluorescence 635/667 nm, 0.5 µg/mL protein (AID 1183). To be noted: small-molecule microarray binding, fluorescence 635 nm; higher = more signal.
A short description of experiment [2]: Plasmodium falciparum growth inhibition, primary screen, strain 3D7, DAPI fluorescence, 100 nL (AID 1184).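 Also: parasites grown inside human red blood cells in medium with human serum.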 To be noted: P. falciparum 3D7 growth, 3 d, higher = more signal.
For experiment [3], the target named is Homeobox protein Hox-A13 (Mus musculus) (UniProt Q62424). As to the kind of experiment: inhibitors of HoxA13-DNA binding, primary screen, biochemical, fluorescence polarization, labeled oligonucleotide (AID 1185). To be noted: 15 min, higher = more signal, called active from +8 up or from −8 down.
Chain of Homeobox protein Hox-A13 (Mus musculus) (Q62424 whole entry, looked up): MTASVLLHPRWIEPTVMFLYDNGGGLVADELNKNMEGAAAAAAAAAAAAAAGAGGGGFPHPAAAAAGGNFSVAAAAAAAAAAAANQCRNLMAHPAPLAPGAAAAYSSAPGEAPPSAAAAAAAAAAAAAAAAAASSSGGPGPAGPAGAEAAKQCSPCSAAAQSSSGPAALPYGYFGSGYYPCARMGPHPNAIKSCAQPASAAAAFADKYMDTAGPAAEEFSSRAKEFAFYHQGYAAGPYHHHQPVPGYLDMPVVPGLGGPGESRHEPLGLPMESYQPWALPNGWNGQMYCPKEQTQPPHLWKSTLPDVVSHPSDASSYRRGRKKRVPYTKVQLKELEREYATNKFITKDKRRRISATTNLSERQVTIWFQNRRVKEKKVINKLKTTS
A short description of experiment [4]: inhibitors of hydroxyurea-induced Chk1 phosphorylation, primary screen, imaging, HeLa, phospho-Chk1 antibody, percent positive cells (AID 1186). To be noted: hydroxyurea-induced phospho-Chk1 immunofluorescence imaging, higher = more signal.
Experiment [5] can be described thus: inhibitors of hydroxyurea-induced Chk1 phosphorylation, primary screen, imaging, HeLa, phospho-Chk1 nuclear intensity (AID 1187). Particulars: hydroxyurea-induced phospho-Chk1 immunofluorescence imaging, higher = more signal.

Activity calls are given as the source filed them. Unless noted, no rule for the calls is given here.

We go through 24 compounds from PubChem BioAssay.

Turning to `C[N+](C)(C)CCCC[C@@H]1NC(=O)[C@@H]2C[C@H](C(=O)NCCCCCCNC(=O)CS)[C@H](c3ccc(O)cc3)N2C1=O`, the composite z-score is 0.307 (inactive) in experiment [1] and 0.496 with XIP peptide (Xip251-270). For the same compound, the z-score is 0.504 in experiment [2], -1.32 (inactive) in experiment [3], 0.146 (inactive) in experiment [4] and 0.32 (inactive) in experiment [5].
For the compound `C#CCN1[C@H](/C=C/C2CC2)[C@H](Cc2ccccc2)OC(=O)[C@@H]1Cc1ccccc1`, the values for the composite z-score (in experiment [1]; in the experiment with XIP peptide (Xip251-270)) were 1.42 (inactive) and 0.513, respectively. For the same compound, the z-score in experiment [2] was -0.568; in experiment [3] it was -0.837 (inactive); in experiment [4], -0.315 (inactive); in experiment [5], -0.418 (inactive).
For the compound `NC(=O)N1C(=O)C2C(C1=O)C1C=C(CCCO)C2C(C2CC2)N1Cc1cc2c(cc1Br)OCO2` (centres undefined), the composite z-score in experiment [1] was -0.0845 (inactive); with XIP peptide (Xip251-270) it was -0.102. For the same compound, the z-score in experiment [2] was 1.74; in experiment [3], -7.26 (inactive); in experiment [4], 0.207 (inactive); in experiment [5], 0.727 (inactive).
Take `C=CC[C@@]1(C(=O)N2CCCCC2)N=C(c2ccc(OCCCO)cc2)O[C@@H]1c1ccccc1CN=[N+]=[N-]`: the composite z-score in experiment [1] was 0.274 (inactive); in the experiment with XIP peptide (Xip251-270), 0.888. Further, the z-score was -2.21 in experiment [2], -0.0816 (inactive) in experiment [3], -0.514 (inactive) in experiment [4] and -0.604 (inactive) in experiment [5].
For the compound `COC(=O)c1c2oc(c1C(=O)OC)C(=O)N[C@@H](C(C)C)Cn1cc(nn1)C1(CCCCC1)NC(=O)N[C@H](CO)CC2`, the composite z-score in experiment [1] is 0.0023 (inactive); in the experiment on XIP peptide (Xip251-270), 0.0911. The z-score in experiment [2] was 0.0538; in experiment [3] it was -0.587 (inactive); in experiment [4], 0.193 (inactive); in experiment [5], 0.284 (inactive).
Take `Cc1ccc(S[C@]2(C(=O)O)CC(=O)N(Cc3ccccc3C(F)(F)F)[C@@H]2c2ccc(CO)cc2I)cc1`: the figures for the composite z-score (in experiment [1]; in the experiment with XIP peptide (Xip251-270)) were 0.397 (inactive) and 0.773, respectively. In addition, the z-score in experiment [2] was 0.182; in experiment [3] it was -2.74 (inactive); in experiment [4] it was -0.157 (inactive); in experiment [5], 0.408 (inactive).
In the case of `OCC1C=C(/C=C/c2ccccc2)CN1Cc1ccccc1Br` (centres undefined), the composite z-score was 1.74 (inactive) in experiment [1] and 0.698 with XIP peptide (Xip251-270). For the same compound, the z-score is -0.982 in experiment [2], -2.19 (inactive) in experiment [3], -0.449 (inactive) in experiment [4] and -0.283 (inactive) in experiment [5].
For the compound `COCCOC(=O)N1C(=O)[C@@]2(c3ccccc31)[C@H](C(=O)N1CCc3cc(OC)c(OC)cc3C1)[C@H]1C(=O)O[C@H](c3ccccc3)[C@H](c3ccccc3)N1[C@@H]2c1ccc(O)cc1`, the composite z-score is 1.58 (inactive) in experiment [1] and 0.807 in the experiment with XIP peptide (Xip251-270). Besides, the z-score in experiment [2] was -0.45; in experiment [3], -1.34 (inactive); in experiment [4], -0.437 (inactive); in experiment [5], -0.469 (inactive).
Take `COc1ccc([Si](C)(C)[C@H]2[C@H](CC(=O)N3CCC[C@H]3CO)O[C@@]3(C(=O)N(Cc4cccc(N5CCOC5=O)c4)c4ccccc43)[C@@H]2C)cc1`: the results for the composite z-score (in experiment [1]; in the experiment on XIP peptide (Xip251-270)) were 0.991 (inactive) and 0.672, respectively. For the same compound, the z-score in experiment [2] is -1.42; in experiment [3], -4.71 (inactive); in experiment [4], 0.835 (inactive); in experiment [5], 0.936 (inactive).
As to `CCOC(=O)C1=CCC(c2ccc(F)cc2)N(S(=O)(=O)c2ccc(C)cc2)C1` (centres undefined), the composite z-score in experiment [1] was 0.428 (inactive); in the experiment on XIP peptide (Xip251-270), 0.298. The z-score in experiment [2] is 0.217; in experiment [3], -2.03 (inactive); in experiment [4] it was 0.447 (inactive); in experiment [5] it was -0.996 (inactive).
As to `Cc1ccc(S[C@]2(C(=O)NCC(C)C)CC(=O)N(Cc3cc(C(F)(F)F)cc(C(F)(F)F)c3)[C@@H]2c2ccc(CO)cc2)cc1`, the results for the composite z-score (in experiment [1]; in the experiment on XIP peptide (Xip251-270)) were -0.0537 (inactive) and 0.0501, respectively. Also, the z-score in experiment [2] is -0.309; in experiment [3] it was -2.19 (inactive); in experiment [4], -0.0406 (inactive); in experiment [5], -0.284 (inactive).
Take `COc1ccc(C#Cc2ccc3c(c2)[C@]2(C(=O)N3)[C@H](c3ccc(O)cc3)N3[C@H](c4ccccc4)[C@H](c4ccccc4)OC(=O)[C@H]3[C@@H]2C(=O)N2CCc3cc(OC)c(OC)cc3C2)cc1`: the composite z-score in experiment [1] is 0.409 (inactive); with XIP peptide (Xip251-270), 0.465. In addition, the z-score in experiment [2] is -2; in experiment [3], -1.17 (inactive); in experiment [4] it was -0.0377 (inactive); in experiment [5], -0.187 (inactive).
As for `CCCCC(O)C1C=CC2C(=O)N(C)C(=O)C2N1N1CCCCC1` (centres undefined), the composite z-score is 0.0433 (inactive) in experiment [1] and 0.941 in the experiment with XIP peptide (Xip251-270). For the same compound, the z-score in experiment [2] is -0.133; in experiment [3] it was -6.77 (inactive); in experiment [4], 0.492 (inactive); in experiment [5] it was 0.154 (inactive).
On to `CC(C)CCC[C@@H](C)[C@H]1CC[C@@]2(C)C3=C(CC[C@]12C)[C@@]1(C)CC[C@H](OC(=O)c2ccc(C(F)(F)F)nc2)C(C)(C)C1CC3` (some centres undefined), for which the composite z-score in experiment [1] is 0.106 (inactive); in the experiment on XIP peptide (Xip251-270) it was -0.176. Moreover, the z-score in experiment [2] was -0.145; in experiment [3], -1.23 (inactive); in experiment [4], -0.887 (inactive); in experiment [5], -0.365 (inactive).
For `CCOC(=O)[C@H]1C/C=C/C[C@H](C(=O)OCC)C(=O)O[C@H]2[C@@H](OC)O[C@H](CO)[C@@H](OC(=O)c3ccc(Br)cc3)[C@@H]2OC1=O`, the composite z-score in experiment [1] is 0.146 (inactive); in the experiment with XIP peptide (Xip251-270), -0.103. Moreover, the z-score is -1.11 in experiment [2], -1.2 (inactive) in experiment [3], -0.0241 (inactive) in experiment [4] and 0.237 (inactive) in experiment [5].
Turning to `[N-]=[N+]=Nc1ccccc1C[C@]1(C(=O)N2CCCCC2)COC(c2ccc(OCCCO)cc2)=N1`, the composite z-score in experiment [1] is 1.98 (inactive); with XIP peptide (Xip251-270), 0.204. For the same compound, the z-score was -2.29 in experiment [2], -6.17 (inactive) in experiment [3], 0.118 (inactive) in experiment [4] and -0.232 (inactive) in experiment [5].
`O=C1[C@H]2C=C(Br)[C@H](C[C@@H]2OCCCCCCO)[C@@]12CO2`: the figures for the composite z-score (in experiment [1]; in the experiment on XIP peptide (Xip251-270)) were -0.358 (inactive) and -0.777, respectively. Moreover, the z-score in experiment [2] was -0.355; in experiment [3] it was -1.84 (inactive); in experiment [4], 0.73 (inactive); in experiment [5] it was 0.231 (inactive).
As to `COCCCNC(=O)[C@@]1(Sc2ccc(C)cc2)CC(=O)N(Cc2ccccc2Cl)[C@@H]1c1ccc(CO)cc1`, the composite z-score in experiment [1] was 0.906 (inactive); with XIP peptide (Xip251-270) it was 0.887. Also, the z-score in experiment [2] is -1.63; in experiment [3], -2.28 (inactive); in experiment [4], -0.63 (inactive); in experiment [5], -1.1 (inactive).
Consider `COC(=O)C[C@H]1O[C@@H](CCc2ccccc2)[C@@H](C)[C@@H]1[Si](C)(C)c1ccc(OC)cc1`, for which the composite z-score was -0.633 (inactive) in experiment [1] and -0.919 in the experiment on XIP peptide (Xip251-270). Further, the z-score in experiment [2] is -1.63; in experiment [3] it was -4.56 (inactive); in experiment [4], 0.0465 (inactive); in experiment [5], 0.33 (inactive).
On to `O=C(CS)NCCCCCNC(=O)[C@H]1C[C@H]2C(=O)NCC(=O)N2[C@H]1c1ccc(O)cc1`, for which the composite z-score is -0.344 (inactive) in experiment [1] and 0.149 in the experiment with XIP peptide (Xip251-270). Also, the z-score in experiment [2] is 0.201; in experiment [3], -1.2 (inactive); in experiment [4], -0.831 (inactive); in experiment [5] it was -0.795 (inactive).
For the compound `CCOC(=O)C[C@H]1[C@H](OC(=O)c2ccc(-c3ccccc3)cc2)[C@@H](NC(=O)c2ccccc2)c2cc(OCCCO)ccc2N1C(=O)c1ccc2ccccc2n1`, the composite z-score in experiment [1] is 0.304 (inactive); in the experiment on XIP peptide (Xip251-270) it was 0.0388. Also, the z-score in experiment [2] was 1.24; in experiment [3] it was -1.19 (inactive); in experiment [4] it was -0.0348 (inactive); in experiment [5], -0.234 (inactive).
Turning to `COCCOC(=O)N1C(=O)[C@@]2(c3cc(C#CC4=CCCCC4)ccc31)[C@H](c1ccc(OCCO)cc1)N1[C@H](c3ccccc3)[C@H](c3ccccc3)OC(=O)[C@H]1[C@@H]2C(=O)N1CCc2cc(OC)c(OC)cc2C1`, the composite z-score was 0.411 (inactive) in experiment [1] and 0.64 in the experiment with XIP peptide (Xip251-270). For the same compound, the z-score in experiment [2] was -2.06; in experiment [3], 3.66 (inactive); in experiment [4], -0.0561 (inactive); in experiment [5], -0.0158 (inactive).
For `COC(=O)C(CC#Cc1ccc2c(c1)[C@]1(C(=O)N2)[C@H](c2ccc(O)cc2)N2[C@H](c3ccccc3)[C@H](c3ccccc3)OC(=O)[C@H]2[C@@H]1C(=O)N1CCN(c2ncccn2)CC1)C(=O)OC`, the composite z-score in experiment [1] was 0.655 (inactive); in the experiment with XIP peptide (Xip251-270), 0.826. For the same compound, the z-score in experiment [2] was -2.26; in experiment [3], -1.65 (inactive); in experiment [4], -0.231 (inactive); in experiment [5] it was -0.514 (inactive).
As to `Cc1c(NC(=O)/C(C#N)=C/c2cccc([N+](=O)[O-])c2)c(=O)n(-c2ccccc2)n1C`, the composite z-score in experiment [1] is 0.92 (inactive); in the experiment with XIP peptide (Xip251-270), 0.695. Also, the z-score was -0.413 in experiment [2], -2.41 (inactive) in experiment [3], -0.782 (inactive) in experiment [4] and -1.15 (inactive) in experiment [5].
